# Source: PubChem BioAssay (several laboratories)
# In the library only some 1.3% were active in any assay of this set; here they are far more common.
# S1P4 antag: antagonists of human S1P4 receptor; O95977; S1P4-expressing cells, antagonist mode, reporter read-out; inhibition, % at 4.98 µM; actives 0.26% (n = 220,000); AID 1510; in the data active = inhibition above about 29%;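 note: 0% = wells stimulated with agonist and 100% = vehicle wells without agonist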
# Target sequence (O95977 whole entry, looked up): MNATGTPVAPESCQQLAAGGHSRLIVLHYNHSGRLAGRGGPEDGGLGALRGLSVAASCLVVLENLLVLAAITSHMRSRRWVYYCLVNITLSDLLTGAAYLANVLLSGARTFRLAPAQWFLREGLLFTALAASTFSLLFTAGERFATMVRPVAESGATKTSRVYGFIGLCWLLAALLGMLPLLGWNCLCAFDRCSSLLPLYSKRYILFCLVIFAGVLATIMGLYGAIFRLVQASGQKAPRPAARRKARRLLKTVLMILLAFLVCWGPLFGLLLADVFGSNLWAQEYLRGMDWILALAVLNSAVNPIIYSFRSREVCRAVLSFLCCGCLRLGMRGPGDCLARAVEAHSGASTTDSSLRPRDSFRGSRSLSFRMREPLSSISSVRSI
# PERK inh: human PERK inhibition, primary cell-based screen; CHO PERK-DD fusion, SEAP luminescence translation reporter; Q9NZJ5; AID 1416; inhibition, % at 5.6 µM; actives 0.17% (n = 220,000);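 active = inhibition above the mean inhibition of all tested compounds plus 3 SD, set separately per screening campaign, cut at about 2.9% in these data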;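 note: PERK kinase domain activated by AP20187 dimerizer at 100 nM; 0% = DMSO with dimerizer and 100% = rapamycin at 8.4 µM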
# Calpain2 inh: inhibitors of pig calpain II. purified calpain II, fluorogenic peptide substrate, 30 min. inhibition, % at 16 µM. actives 0.37% (n = 220,000). AID 1236;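 active = inhibition above about 50%, limit read from the data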
# S1P4 ag: human S1P4 receptor agonism; O95977; S1P4-expressing cell line, agonist reporter assay; activation, % at 4.98 µM; actives 0.35% (n = 220,000); in the data active = activation above about 11%;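 note: 0% = DMSO vehicle and 100% = reference agonist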
# S1P3 antag: antagonists of human S1P3 receptor. actives 0.27% (n = 170,000). CHO S1P3 NFAT-BLA reporter, FRET fluorescence, antagonist mode. AID 485. inhibition, % at 4.98 µM;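 active = inhibition above the plate cutoff, the mean inhibition of test wells on that plate plus 3 SD, cut at about 28% in these data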;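 note: cells challenged with S1P at its EC80 of 0.8 µM; blue over green emission ratio from cleaved BLA substrate after 4 h stimulation; 0% = S1P-stimulated wells and 100% = unstimulated DMSO-only wells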
# S1P4 antag cf: confirmation of human S1P4 receptor antagonists. shares compounds with S1P4 antag. S1P4-expressing cell line, antagonist mode, reporter read-out. inhibition, % at 4.98 µM. actives 71% (n = 520); in the data active = inhibition above about 30%
# S1P1 antag: human S1P1 antagonism as S1P4 antagonist counter-screen; shares compounds with S1P4 antag; cell-based S1P1 antagonist counterscreen, inhibition; inhibition, % at 4.98 µM; actives 37% (n = 520); AID 1564; in the data active = inhibition above about 40%;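 note: receptor stimulated with S1P near its EC80; 0% = agonist stimulated wells and 100% = vehicle only wells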
# An asterisk follows results filed as active; i = inactive; / = no result given.
SMILES,S1P4 antag,PERK inh,Calpain2 inh,S1P4 ag,S1P3 antag,S1P4 antag cf,S1P1 antag
O=C1CN(C(=O)Cn2ncc(Cl)c(Cl)c2=O)c2ccccc2N1,37.5*,-0.4,-40.0,-3.9,4.1,117.0*,69.1*
CCc1nnc(N2C(=O)c3ccccc3C2(O)c2ccccc2)s1 (stereo not drawn),1.4,-1.2,4.8,1.0,0.0,/,/
O=C1/C(=C/c2ccc(O)cc2)SC(=S)N1CC1CCCO1 (stereo not drawn),29.7*,0.6,43.5,1.9,-12.7,4.5,5.6
O=C(N/N=C/c1c(Cl)[nH]c2ccccc12)c1ccc2c(c1)OCCO2,-1.4,-0.2,-13.1,0.2,0.3,/,/
Cc1ccc(NC(=O)CN(C)C(=O)Cn2ncc(Cl)c(Cl)c2=O)cc1,82.0*,1.2,-83.0,0.7,5.0,105.6*,79.3*
C(=N\n1cnnc1)/c1ccc2c(c1)OCO2,30.9*,0.0,-21.9,-2.0,-18.8,-1.8,-0.5
Cc1ccc(C(=O)Nc2nc3ccccc3n2CCN2CCCC2)cc1,30.5*,-1.4,27.2,-2.5,-4.3,8.0,-10.9
Cc1ccc(-c2cc3c(nn2)-c2ccccc2C3=O)cc1,-14.1,0.8,-29.2,-1.2,27.3,/,/
CC(NC(=O)c1cccc(Cn2cc([N+](=O)[O-])cn2)c1)c1ccc(C(C)(C)C)cc1 (stereo not drawn),75.8*,-1.3,35.6,-0.1,/,3.3,-2.0
CCCn1c(NC(=O)c2ccccc2)nc2ccccc21,29.5*,-2.2,-29.0,-3.2,-59.1,4.9,8.9
O=C(Nc1ccc(Cl)c(Cl)c1)N1N=CCC1c1ccccc1 (stereo not drawn),2.7,-0.3,46.3,-0.7,2.0,/,/
Cc1c(NC(=O)Cn2cc([N+](=O)[O-])cn2)c(=O)n(-c2ccccc2)n1C,-38.2,-0.1,8.2,-0.3,-31.2,/,/
Cc1ccccc1-c1cc2c(nn1)-c1ccccc1C2=O,92.5*,-0.5,6.5,-2.2,/,9.8,8.3
Cc1nc(C(=O)NCc2ccccc2)sc1C1(C)CC(c2ccccc2)=NO1 (stereo not drawn),/,/,41.7,/,/,/,/
CCOC(=O)c1sc(NC(C)=O)nc1C,3.4,0.5,11.6,-3.1,/,/,/
Cc1ccc(C)c(N(C(=O)Cn2nnc3ccccc32)C(C(=O)NCc2ccco2)c2ccncc2)c1 (stereo not drawn),34.2*,0.4,-30.1,-0.6,-20.5,0.4,14.6
CCOC(=O)CS(=O)(=O)c1nc(-c2ccccc2)cc(C(F)(F)F)n1,98.1*,-1.1,-14.2,-2.2,17.1,115.5*,11.5
CCCOc1ccc(/C=C2\SC(=S)N(CC3CCCO3)C2=O)cc1 (stereo not drawn),-1.9,0.8,36.8,-0.1,-8.1,/,/
C/C(CC(C)(C)C1CCCCC1)=N\NC(N)=S,47.7*,-1.8,36.1,-0.8,/,66.7*,-11.1
CCOC(=O)COc1ccccc1/C=C\[N+](=O)[O-],33.4*,0.5,3.1,-0.9,10.2,114.2*,72.4*
OC(CNCCc1ccccc1)COc1ccc(OCC(O)CNCCc2ccccc2)cc1 (stereo not drawn),32.4*,0.4,13.1,-0.8,8.9,55.2*,39.1
CCC(=O)c1ccc(OCC(=O)OCC(=O)Nc2sccc2C(N)=O)cc1,-24.0,0.7,4.8,0.9,-6.9,/,/
O=C(NC(=S)N1CCN(Cc2ccccc2)CC1)c1ccco1,-5.7,0.5,-16.0,1.9,-14.3,/,/
COc1cc(-c2nc3n(n2)C(c2ccncc2)C(C(N)=O)=C(C)N3)cc(OC)c1OC (stereo not drawn),65.9*,0.1,4.4,0.5,-4.7,-0.9,5.1
COc1cccc(SCC2CSc3nc4ccccc4c(=O)n32)c1 (stereo not drawn),-8.1,1.0,3.4,-0.3,9.3,/,/
CNC(=O)CN(c1cc(OCCOC)c(Cl)cc1Cl)S(=O)(=O)c1ccc(OC)cc1,-16.6,0.1,-40.2,0.6,4.9,/,/
CC(C)(C)C(=O)Cn1ncc(Cl)c(Cl)c1=O,53.5*,-0.4,19.3,-1.3,-1.4,77.8*,24.4
COc1ccc(C2C=C(c3ccc(C)cc3)Nc3ncnn32)cc1 (stereo not drawn),29.2*,-0.4,i,-4.9,/,43.3*,43.6*
COc1ccc(Nc2nc(N)c([N+](=O)[O-])c(NCc3ccccc3)n2)cc1,4.1,-1.5,25.0,-1.9,-3.6,/,/
Cc1onc(-c2ccccc2)c1C(=O)NC(=S)NNC(=O)c1cc(-c2ccc(F)cc2)n[nH]1,-10.9,0.0,-65.7,1.5,0.1,/,/
